Test system: FGR
Details: concentration: 1 μM, replicates: in singlicate; n = 1
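Also: KINOMEscan kinase panel screen.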

SMILES	%Inh [%]
FC(F)(F)c1ccc(/C=C/c2cncnc2Nc2ccc3[nH]c(Cc4ccccc4)nc3c2)cc1 [GW709199]	34
CN(C)Cc1ccc(-c2ccc3c(Nc4ccc(Oc5ccccn5)cc4)ccnc3c2)o1 [GW567148]	81
Cc1ccc(F)c(C(=O)Nc2cccc(-c3nn4ccccc4c3-c3ccnc(Nc4cccc(F)c4)n3)c2)c1F [GSK361061]	91.4
Cc1occc1-c1ncc(OC[C@@H](N)Cc2c[nH]c3ccccc23)cc1-c1ccc2[nH]nc(C)c2c1.O=C(O)C(F)(F)F [GSK682037]	77
CN(C)S(=O)(=O)c1cc(-c2ccc3nccc(-c4cccc(S(N)(=O)=O)c4)c3c2)cnc1N [GSK1669921]	22
COCCOCCOc1cc2ncc3c4ccc(C#N)cc4[nH]c3c2cc1OC	30
COc1cccc(C2=C(Nc3ccc(Cl)c(C(=O)O)c3)C(=O)NC2=O)c1 [SB-390769]	24
Oc1cc(Nc2ccnc3cc(I)ccc23)ccc1F [GW552771]	84
Cc1ccc(S(=O)(=O)Nc2ccc(Nc3nccc(Nc4cccc5[nH]ncc45)n3)cc2)cc1 [GSK581271]	56
Cc1ccc(C(=O)N2CC[C@@H](O)C2)cc1-n1c(C)cc(OCc2ccc(F)cc2F)c(Br)c1=O	0
COC(=O)Nc1nc2cc(Oc3ccc(NC(=O)Nc4cc(C(F)(F)F)ccc4F)cn3)ccc2[nH]1.Cl.Cl [GW681170]	15
COc1cc(Nc2nccc(N3CCC(NC(=O)c4cc5ccccc5s4)C3)n2)cc(OC)c1OC (stereo not shown) [GSK1379760]	23
O=C(Nc1cccc(-c2nn3ccccc3c2-c2ccnc(Nc3cccc(F)c3)n2)c1)c1c(F)ccc(F)c1Cl [GSK357952]	97.1
O=C(Nc1ccccc1F)NC1CCN(c2ccnc(Nc3ccc(F)cc3)n2)CC1 [GSK1379800]	18
O=c1[nH]cc(-c2ccc(N3CCOCC3)cc2)c2sc(-c3cn[nH]c3)cc12 [GSK2276055]	0
COc1cccc(C(=O)Nc2cccc(Oc3ccc4nc(NC(=O)C5CC5)cn4n3)c2)c1	98
O=C(Nc1cccc(Oc2ccc3nc(NC(=O)C4CC4)cn3n2)c1)c1ccccc1C(F)(F)F	55
NCCCC(NC(=O)c1cc(Br)c(-c2ccnc3[nH]ccc23)s1)c1ccccc1.O=C(O)C(F)(F)F.O=C(O)C(F)(F)F (stereo not shown) [GSK1287544]	24
COC(=O)Nc1nc2ccc(Oc3ccc(NC(=O)Nc4cc(C(F)(F)F)ccc4F)cc3)cc2n1C.Cl [GW692089]	28

SMILES	%Inh [%]
COc1cc(Nc2nccc(-c3c(-c4cccc(NC(=O)c5c(F)cccc5F)c4)nn4ncccc34)n2)cc(OC)c1OC [GSK327238]	99.1
CN1CCN(CCCNc2nccc(-c3c(-c4ccc(F)cc4)nn4cc(C(F)(F)F)ccc34)n2)CC1 [GW621581]	6
Cc1ccc(C)c(NC(=O)NC2CCN(c3ccnc(Nc4ccc(F)cc4)n3)C2)c1 (stereo not shown) [GSK1379720]	24
Cc1cccc(Nc2nc(N[C@H]3CCNC3)ncc2C(N)=O)c1.Cl [GSK2197149]	82
COc1ccc(Nc2nccc(NCCNC(=O)c3cc4ccccc4s3)n2)cc1 [GSK1379896]	1
Nc1ncc(-c2cccnc2)c2scc(-c3ccc4c(c3)CCN4C(=O)Cc3ccccc3)c12 [GSK683281]	25
Cl.Cl.NCC(NC(=O)c1cc(-c2ccccc2)c(-c2ccnc3[nH]ccc23)s1)c1ccccc1 (stereo not shown) [GSK1321561]	35
Nc1ncc(-c2ccc3nccc(-c4ccncc4)c3c2)cc1S(=O)(=O)N1CCOCC1 [GSK1627798]	24
CCn1c(-c2nonc2N)nc2c(C#CC(C)(C)O)ncc(OCCCCN)c21.O=C(O)C(F)(F)F.O=C(O)C(F)(F)F [GSK507274]	33
Nc1n[nH]c2cnc(-c3ccccc3)cc12 [SB-642124]	32
Cl.c1ccc(-c2ccc3c(Nc4ccc5[nH]ncc5c4)ccnc3c2)nc1 [GW440137]	30
Nc1ncnc2c1nc(-c1ccccc1)n2-c1ccccc1 [SKF-97293]	31
Cn1cc(-c2ccc3c(c2)CCN3C(=O)Cc2cccc(Cl)c2)c2c(N)ncnc21 [GSK2606590]	35
COc1cccc(-c2ccc3c(NC(=O)C4CC4)n[nH]c3n2)c1 [SB-710903]	26
CC(=O)N1CCN(c2ccc(Nc3nccc(-c4sc(C(C)C)nc4-c4cccc(NS(=O)(=O)c5cccc(Cl)c5)c4)n3)cn2)CC1 [GSK1660437]	78
CC(C)(C)c1ccc2nccc(Nc3cccc(O)c3)c2c1 [GW856795]	54
COc1cc2c(cc1OCCN1CCNCC1)ncc1c3ccc(C#N)cc3[nH]c21	2
O=C(Nc1cccc(-c2nn3ncccc3c2-c2ccnc(Nc3ccccc3)n2)c1)c1c(F)cccc1F [GSK198271]	97.2

Reference: PMC5540273 (PLoS ONE, 2017)
